Compound activity from PubChem BioAssay.
Shown are actives, neighbours in structure and some others; about 1.4% of the full set was active somewhere.
AMA1 RON2 block – inhibitors of Plasmodium falciparum AMA1-RON2 interaction | AlphaScreen AMA1-biotinylated RON2 peptide binding | hit rate 0.2% among 360,000 | Potency, µM (series often up to 58.2 µM), inactives show top-dose activity change, negative = inhibition, actives largely listed as inhibitors;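 also: 0% = vehicle wells and -100% = peptide control; nearly all actives have a fitted effect of over 45% in size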
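AMA1 (3D7) with his tag at 25 nM final met compounds first, then biotinylated RON2 peptide at 25 nM; detection used donor plus acceptor beads, 10 µg/mL apiece, read by AlphaScreen after 30 min at room temperature.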
VACV mCherry inh – inhibitors of vaccinia virus infection (mCherry reporter signal); hit rate 0.63% among 310,000; AID 720579; Potency, µM (highest dose often 36.5 µM), inactives show top-dose activity change, negative = inhibition, most hits filed as inhibitors; Vaccinia virus mCherry reporter infection, fluorescence; calls by dose curve; tested in A549 cells; also: % is scaled to controls: 0 for no effect and ±100 for the full control effect; nearly all actives have a fitted effect of over 35% in size
AmpC no deterg – AmpC beta-lactamase inhibition without detergent; AID 485341; P00811; AmpC nitrocefin hydrolysis, absorbance 480 nm, 0.0001% Triton; hit rate 0.52% among 330,000; Potency, µM (top dose mostly 57.1 µM), inactives show top-dose activity change, negative = inhibition, hits mostly inhibitors;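 also: plate controls were no compound for no effect and no enzyme for full effect; nearly all actives have a fitted effect of over 20% in size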
Target sequence (P00811 whole entry, looked up): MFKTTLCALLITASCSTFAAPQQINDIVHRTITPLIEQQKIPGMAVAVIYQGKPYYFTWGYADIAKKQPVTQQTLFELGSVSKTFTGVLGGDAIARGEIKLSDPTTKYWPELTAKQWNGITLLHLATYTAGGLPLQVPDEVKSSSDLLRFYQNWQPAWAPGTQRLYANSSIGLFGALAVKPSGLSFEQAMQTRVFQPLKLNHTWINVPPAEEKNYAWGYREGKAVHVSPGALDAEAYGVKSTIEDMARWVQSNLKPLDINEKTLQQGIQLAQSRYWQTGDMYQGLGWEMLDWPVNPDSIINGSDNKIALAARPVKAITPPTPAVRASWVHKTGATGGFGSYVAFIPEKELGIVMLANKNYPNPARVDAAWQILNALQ
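20 mM phosphate pH 7.0 + 0.01% (detergent screen) or 0.0001% Triton X-100; 5.3 nM AmpC reagent; cpd preinc 15 min RT; nitrocefin (800 uM stock) to start; A480 q20 s × 4 min; Activity was normalised to no-enzyme and no-compound control wells.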
SARS PLP yeast – inhibitors of SARS-CoV papain-like protease in yeast; S. cerevisiae expressing SARS-CoV PLpro, growth rescue; Potency, µM (series often up to 32.9 µM), for inactives: top-dose activity, positive = growth rescue, hits mostly activators; hit rate 0.19% among 330,000; calls by dose curve; also: 0% is about no effect; nearly all actives have a fitted effect of over 55% in size
Vaccinia Venus – inhibitors of vaccinia virus (Venus reporter); hit rate 0.46% among 330,000; Potency, µM (series often up to 36.5 µM), for inactives: at the top dose activity change, negative = inhibition, usual class: inhibitors; Vaccinia virus Venus reporter expression, fluorescence; calls by dose curve; tested in A549 cells; also: % is scaled to controls: 0 for no effect and ±100 for the full control effect; nearly all actives have a fitted effect of over 30% in size
AmpC detergent – inhibitors of E. coli AmpC beta-lactamase with detergent | P00811 | AmpC hydrolysis of nitrocefin, absorbance 480 nm, 0.01% Triton | Potency, µM (doses to about 114 µM), for the others: top-dose activity change, negative = inhibition, most hits filed as inhibitors | hit rate 0.041% among 370,000 | AID 485294;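 also: 0% = no-compound wells and -100% = no-enzyme wells; nearly all actives have a fitted effect of over 25% in size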
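20 mM phosphate pH 7.0 + 0.01% (detergent screen) or 0.0001% Triton X-100; 5.3 nM AmpC reagent; cpd preinc 15 min RT; nitrocefin (800 uM stock) to start; A480 q20 s × 4 min; Activity was normalised to no-enzyme and no-compound control wells.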
* = called active by the depositor; i = inactive; ? = inconclusive; . = not tested or not shown. Unless noted, calls follow the shape of the dose curve; as a rule, active = well fitted curve in the direction sought with a large enough effect; inconclusive = small, poorly fitted or top-dose-only effect, or another doubt; inactive = no such curve, though single readings can be large; an effect the other way counts as inactive or inconclusive. Potency is read from the fitted curve at half-maximal effect.

SMILES	AMA1 RON2 block	VACV mCherry inh	AmpC no deterg	SARS PLP yeast	Vaccinia Venus	AmpC detergent
CSc1nc2c(cnn2-c2ccc(C)c(C)c2)c(=O)[nH]1	-1%	0%	-20%	1%	-13%	?
CCOC(=O)C1CCCN(c2c(NCCN(CC)c3ccccc3)c(=O)c2=O)C1 (stereo not drawn)	-3%	i	22µM*	4%	4%	3%
COc1cccc(CN2C(=O)NC(C)(C3CCN(Cc4cc(Cl)ccc4O)CC3)C2=O)c1OC (stereo not drawn)	.	-10%	.	.	-24%	.
COc1ccccc1NC(=O)Nc1nc(CC(=O)Nc2ccc(N(C)C)cc2)cs1	18µM*	i	-48%	-4%	-18%	?
CCC1C(=O)NCCN1Cc1ccc2c(c1)CN(Cc1ccc(OC)c(OC)c1)CCO2 (stereo not drawn)	.	-2%	.	.	?	.
CC(C)N1CCN(C(=O)c2cnn(-c3nccc(-c4ccc5c(c4)OCO5)n3)c2-c2ccco2)CC1	.	?	.	.	-24%	.
CCN(CC)S(=O)(=O)c1ccc(N/N=C/c2cccnc2)nc1	-4%	.	-15%	-1%	.	5%
COC1C=CC23c4cc5c(cc4CN(CC2O)C3C1)OCO5 (stereo not drawn)	.	1.3µM*	.	.	1.8µM*	.
COc1ccccc1CN1CCC(n2cc(C(=O)N3CCCCC3)nn2)CC1	.	-15%	.	.	-11%	.
Cn1c(=O)c(Nc2ccc(O)cc2)c2c3c(cccc31)C(=O)c1ccccc1-2	25µM*	-28%	-59%	-9%	-20%	0%
O=C1c2ccccc2C(=O)c2c1cccc2N(CCO)CCO	-22%	-24%	-13%	-6%	-9%	-7%
Cc1cc(OC(C)C(=O)Nc2c(C(=O)c3ccc(F)cc3)oc3ccccc23)ccc1Cl (stereo not drawn)	.	-7%	.	.	-9%	0%
O=C1C=C(N(CCO)Cc2ccccc2)c2ccccc2C1=O	-1%	11µM*	-44%	-13%	?	-7%
CCCC(=O)Nc1c(C(=O)OCC)[nH]c2ccccc12	0%	-17%	20µM*	3%	?	5%
C[C@]12c3[nH]c4cc(-c5ccco5)ccc4c3CCN1C(=O)[C@@H](CC(=O)NCC13CC4CC(CC(C4)C1)C3)C[C@@H]2C(=O)N1CCCCC1	-27%	11µM*	73%	1%	?	.
CC(=O)NC1=CC(=O)c2nonc2C1=O	.	1.6µM*	.	.	1.8µM*	.
COc1ccc(N2CCN(C(=O)Cc3csc(NC(=O)Nc4ccccc4OC)n3)CC2)cc1	?	?	104%	5%	?	?
COc1ccc(O)c(/C=N/NC(=S)Nc2cccnc2)c1	-64%	11µM*	-39%	22%	?	-15%
Cc1nc2cc(NC(=O)NCc3ccco3)ccc2o1	0%	i	0.35µM*	-2%	-2%	2%
CNc1ccc(C=C2C=CC=C2)cc1	.	11%	.	.	-5%	.
Cc1cc(C)c(NC(=O)CSc2nc(COc3ccccc3)nc3ccccc23)c(C)c1	10%	11µM*	0%	2%	?	-8%
CN(CCCNC(=O)Cn1cc2c(n1)CCCC2)C1CCCCC1	9%	.	-4%	6%	.	-14%
CCCCCCCCCCOC(=O)Cn1c(COc2ccc(OC)cc2)[n+](C)c2ccccc21	-4%	?	119%	-6%	11µM*	0%
O=C(NCC1Cc2cccc(-c3ccccn3)c2O1)c1cnn2cccnc12 (stereo not drawn)	.	-21%	.	.	-15%	.
COc1ccc(N2C(N)=NC(N)=NC2(C)C)cc1	-9%	?	5%	4%	11µM*	-5%
SMILES	AMA1 RON2 block	VACV mCherry inh	AmpC no deterg	SARS PLP yeast	Vaccinia Venus	AmpC detergent
O=C(Nc1cccc([N+](=O)[O-])c1)c1cc2ccccc2cc1O	44%	?	13µM*	-6%	?	0%
CCOc1cc(C(=O)Nc2ccc(-c3nc4ccccc4s3)cc2Cl)cc(OCC)c1OCC	.	-15%	.	.	-13%	11%
COc1ccc(CCNC(=O)c2cnn(-c3nccc(-c4cccs4)n3)c2C)cc1OC	.	-13%	.	.	?	.
CSc1ccccc1NC(=O)c1cc(CC(C)C)on1	37%	i	10µM*	-8%	-9%	4%
COc1ccc(NC(=O)c2cc([N+](=O)[O-])ccc2O)cc1	1%	6.3µM*	-28%	-6%	?	1%
C=C1[C@@H](O)[C@H](Cc2ccccc2)N(Cc2ccccc2Br)S1(=O)=O	9%	10µM*	.	.	10µM*	.
CCN(CC)CCNC(=O)C1CCN(S(=O)(=O)N2CCCCC2)CC1	0%	-2%	0.28µM*	1%	-8%	2%
CCN(CC)C(=O)c1ccc2c(c1)C1C=CCC1C(C(=O)O)N2 (stereo not drawn)	13µM*	25%	-18%	-2%	17%	-5%
C=CCC[C@H](Cc1ccc(F)cc1)C(=O)OC[C@@H](Cc1c[nH]c2ccccc12)NC(=O)[C@@H](CC=C)CC(=O)N[C@@H](CO)Cc1ccccc1	0%	-20%	29%	-31%	?	.
CC1(C)S[C@@H]2[C@H](NC(=O)COc3ccccc3)C(=O)N2C1C(=O)OCC1CCCCC1 (stereo partly drawn)	-3%	i	.	.	-6%	.
COc1ccccc1C1CN(Cc2c(C)nc3sccn23)Cc2ccccc2O1 (stereo not drawn)	.	-12%	.	.	1%	.
O=C(Cn1cc(/C=N/NC(=O)c2ccccc2Br)c2ccccc21)Nc1ccc(F)cc1	1%	.	14µM*	4%	.	-9%
CCC(NC(=O)NNC(N)=S)(C(F)(F)F)C(F)(F)F	45%	?	-13%	19%	28µM*	2%
N#C/C(=C/c1ccc(N2CCCCC2)o1)c1cccc(F)c1	-5%	.	-20%	-29%	.	?
CCC1(C2CCN(C(=O)c3coc4c3C(=O)CCC4)CC2)NC(=O)N(CCc2scnc2C)C1=O (stereo not drawn)	.	-4%	.	.	2%	.
CCCCSc1nc2c(cnn2-c2ccc(F)cc2)c(=O)[nH]1	-7%	-11%	40µM*	8%	-13%	?
Oc1cccc(CN2CCOCC2)c1O	?	i	.	.	-2%	.
COc1cccc(/C=N/N2CCN(c3ccccc3OC)CC2)c1	?	.	-5%	-4%	.	3%
